# Data published in PMC7862700, “An all-to-all approach to the identification of sequence-specific readers for epigenetic DNA modifications on cytosine”.
# Columns and labels:
# Assay in all cases: DAPPL (digital affinity profiling via proximity ligation, sequencing); 10 mM Tris-HCl pH 7.5, 50 mM NaCl, 1 mM DTT, 4% glycerol, room temperature, 30 min; GST-TFs on glutathione beads, 16-mer random dsDNA library, 0.1% formaldehyde crosslink after washing; high values mean tight binding
# FLI1 = target: T1, FLI1 (Homo sapiens, UniProt Q01543 1-452); conditions: protein: recombinant; tags: N-terminal GST; dsDNA, one strand shown
# T1 sequence: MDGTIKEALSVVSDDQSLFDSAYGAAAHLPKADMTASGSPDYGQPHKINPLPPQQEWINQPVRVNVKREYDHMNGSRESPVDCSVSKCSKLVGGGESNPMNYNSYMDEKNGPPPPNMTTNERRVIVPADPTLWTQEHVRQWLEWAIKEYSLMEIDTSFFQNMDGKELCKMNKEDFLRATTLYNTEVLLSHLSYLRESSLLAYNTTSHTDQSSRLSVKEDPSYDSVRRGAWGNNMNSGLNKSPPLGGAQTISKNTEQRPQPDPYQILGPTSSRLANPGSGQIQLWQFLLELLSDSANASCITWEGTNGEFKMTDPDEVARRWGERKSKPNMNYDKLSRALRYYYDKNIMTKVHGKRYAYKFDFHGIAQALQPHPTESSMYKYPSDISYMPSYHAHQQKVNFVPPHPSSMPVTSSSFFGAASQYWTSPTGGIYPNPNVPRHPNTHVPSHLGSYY
# Procedure, shortened: (§1)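 GST fusions of human transcription factors were expressed in yeast and captured with glutathione beads. Once given DNA barcodes and pooled alongside a tag-only sample, they were incubated for 30 min at room temperature with 200 nmole of a random double-stranded 16-mer DNA library in Tris/NaCl/DTT/glycerol buffer, then washed, crosslinked (0.1% formaldehyde), proximity-ligated, PCR-amplified and sequenced on an Illumina NextSeq500. The binding signal of each hexamer is its read frequency for a factor divided by its frequency for the tag-only sample.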
# ELK1 = target: T2, ELK1 (Homo sapiens, UniProt P19419 1-428); conditions: protein: recombinant; tags: N-terminal GST; dsDNA, one strand shown
# T2 sequence: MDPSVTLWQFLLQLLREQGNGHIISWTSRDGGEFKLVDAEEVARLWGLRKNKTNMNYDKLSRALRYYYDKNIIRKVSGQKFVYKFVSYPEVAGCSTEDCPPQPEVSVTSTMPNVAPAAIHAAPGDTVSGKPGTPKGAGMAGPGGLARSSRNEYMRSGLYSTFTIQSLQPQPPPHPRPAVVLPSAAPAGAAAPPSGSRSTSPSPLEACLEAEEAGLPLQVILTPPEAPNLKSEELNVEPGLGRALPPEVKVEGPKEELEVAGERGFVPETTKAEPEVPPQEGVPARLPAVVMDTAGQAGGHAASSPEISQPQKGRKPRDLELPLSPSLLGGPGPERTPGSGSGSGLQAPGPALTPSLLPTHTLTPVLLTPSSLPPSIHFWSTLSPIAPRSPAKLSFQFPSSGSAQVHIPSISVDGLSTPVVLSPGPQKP
# Procedure, shortened: as §1
# GABPA = target: T3, GABPA (Homo sapiens, UniProt Q06546 1-454); conditions: protein: recombinant; tags: N-terminal GST; dsDNA, one strand shown
# T3 sequence: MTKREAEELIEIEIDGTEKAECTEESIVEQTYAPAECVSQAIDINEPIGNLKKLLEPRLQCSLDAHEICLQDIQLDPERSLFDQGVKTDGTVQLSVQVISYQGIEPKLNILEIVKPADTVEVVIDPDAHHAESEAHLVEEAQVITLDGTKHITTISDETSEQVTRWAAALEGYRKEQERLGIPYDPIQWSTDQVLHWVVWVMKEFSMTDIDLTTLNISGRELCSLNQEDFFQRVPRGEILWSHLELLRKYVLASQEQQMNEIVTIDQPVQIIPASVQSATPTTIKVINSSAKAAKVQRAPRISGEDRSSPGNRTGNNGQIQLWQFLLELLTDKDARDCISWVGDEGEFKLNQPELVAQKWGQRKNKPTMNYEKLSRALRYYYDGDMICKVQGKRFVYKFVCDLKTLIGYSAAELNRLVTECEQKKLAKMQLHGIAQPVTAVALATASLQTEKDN
# Procedure, shortened: as §1
# ERG = target: T4, ERG (Homo sapiens, UniProt P11308 1-479); conditions: protein: recombinant; tags: N-terminal GST; dsDNA, one strand shown
# T4 sequence: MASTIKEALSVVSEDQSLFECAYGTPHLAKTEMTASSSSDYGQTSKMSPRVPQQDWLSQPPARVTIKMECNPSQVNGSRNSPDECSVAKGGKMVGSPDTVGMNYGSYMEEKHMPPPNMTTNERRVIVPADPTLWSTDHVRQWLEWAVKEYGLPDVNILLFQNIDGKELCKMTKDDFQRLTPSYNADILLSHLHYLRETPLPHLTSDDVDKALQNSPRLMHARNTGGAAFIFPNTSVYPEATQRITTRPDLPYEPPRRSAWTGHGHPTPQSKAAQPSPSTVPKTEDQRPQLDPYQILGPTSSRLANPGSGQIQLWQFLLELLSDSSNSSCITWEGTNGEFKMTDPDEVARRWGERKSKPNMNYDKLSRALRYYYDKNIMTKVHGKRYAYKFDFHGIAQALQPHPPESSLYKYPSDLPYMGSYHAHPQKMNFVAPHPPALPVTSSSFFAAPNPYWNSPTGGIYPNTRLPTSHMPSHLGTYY
# Procedure, shortened: as §1
# ELF1 = ELF1 (Homo sapiens, UniProt P32519 1-619); conditions: protein: recombinant; tags: N-terminal GST; dsDNA, one strand shown
# Sequence of ELF1 (P32519 whole entry): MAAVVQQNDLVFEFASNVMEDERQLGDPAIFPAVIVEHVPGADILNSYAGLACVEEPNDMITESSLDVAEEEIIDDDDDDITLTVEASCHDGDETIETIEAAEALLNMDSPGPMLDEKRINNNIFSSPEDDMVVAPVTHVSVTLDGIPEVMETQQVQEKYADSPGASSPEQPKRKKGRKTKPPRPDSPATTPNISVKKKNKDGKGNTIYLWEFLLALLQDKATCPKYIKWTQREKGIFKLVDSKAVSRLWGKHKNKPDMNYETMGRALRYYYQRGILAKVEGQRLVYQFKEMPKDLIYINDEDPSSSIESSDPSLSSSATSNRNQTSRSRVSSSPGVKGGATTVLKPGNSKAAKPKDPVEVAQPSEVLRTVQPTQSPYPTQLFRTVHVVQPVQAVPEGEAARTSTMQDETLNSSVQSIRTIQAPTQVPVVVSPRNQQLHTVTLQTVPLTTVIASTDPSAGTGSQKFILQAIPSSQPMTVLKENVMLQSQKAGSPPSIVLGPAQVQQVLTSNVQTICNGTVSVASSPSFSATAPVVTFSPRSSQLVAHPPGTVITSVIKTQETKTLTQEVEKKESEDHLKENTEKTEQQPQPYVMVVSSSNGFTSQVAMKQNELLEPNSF
# Procedure, shortened: as §1
# EHF = target: T5, EHF (Homo sapiens, UniProt Q9NZC4 1-300); conditions: protein: recombinant; tags: N-terminal GST; dsDNA, one strand shown
# T5 sequence: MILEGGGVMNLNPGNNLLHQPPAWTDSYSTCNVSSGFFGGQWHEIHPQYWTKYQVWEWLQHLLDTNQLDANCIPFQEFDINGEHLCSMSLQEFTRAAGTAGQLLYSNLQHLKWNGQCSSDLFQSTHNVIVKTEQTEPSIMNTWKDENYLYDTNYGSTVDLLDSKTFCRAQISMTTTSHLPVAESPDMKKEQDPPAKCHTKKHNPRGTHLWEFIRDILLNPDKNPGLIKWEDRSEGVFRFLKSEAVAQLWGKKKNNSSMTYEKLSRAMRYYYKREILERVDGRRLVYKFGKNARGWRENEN
# Procedure, shortened: as §1
# SPI1 = SPI1 (Homo sapiens, UniProt P17947 1-270); conditions: protein: recombinant; tags: N-terminal GST; dsDNA, one strand shown
# Procedure, shortened: as §1
# SPIB = SPIB (Homo sapiens, UniProt Q01892 1-262); conditions: protein: recombinant; tags: N-terminal GST; dsDNA, one strand shown
# Sequence of SPIB (Q01892 whole entry): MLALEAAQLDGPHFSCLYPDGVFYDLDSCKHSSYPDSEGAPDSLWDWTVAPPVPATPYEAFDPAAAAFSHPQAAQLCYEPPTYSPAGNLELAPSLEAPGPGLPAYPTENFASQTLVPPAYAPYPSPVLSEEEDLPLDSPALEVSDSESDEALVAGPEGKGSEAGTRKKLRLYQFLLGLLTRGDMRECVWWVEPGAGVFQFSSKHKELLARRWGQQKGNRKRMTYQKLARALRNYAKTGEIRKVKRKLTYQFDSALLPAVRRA
# Procedure, shortened: as §1
# ELK3 = target: T6, ELK3 (Homo sapiens, UniProt P41970 1-407); conditions: protein: recombinant; tags: N-terminal GST; dsDNA, one strand shown
# T6 sequence: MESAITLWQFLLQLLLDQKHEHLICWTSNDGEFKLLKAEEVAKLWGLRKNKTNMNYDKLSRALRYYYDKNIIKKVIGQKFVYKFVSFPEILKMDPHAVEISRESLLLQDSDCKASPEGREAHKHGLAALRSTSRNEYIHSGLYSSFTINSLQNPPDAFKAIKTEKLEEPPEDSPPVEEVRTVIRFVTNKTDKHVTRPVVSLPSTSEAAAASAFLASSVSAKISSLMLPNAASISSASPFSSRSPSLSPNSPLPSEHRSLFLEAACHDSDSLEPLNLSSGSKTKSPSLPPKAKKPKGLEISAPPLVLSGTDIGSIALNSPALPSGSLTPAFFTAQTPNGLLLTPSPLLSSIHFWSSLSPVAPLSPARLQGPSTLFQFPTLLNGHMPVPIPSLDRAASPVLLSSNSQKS
# Procedure, shortened: as §1
# FEV = target: T7, FEV (Homo sapiens, UniProt Q99581 1-238); conditions: protein: recombinant; tags: N-terminal GST; dsDNA, one strand shown
# T7 sequence: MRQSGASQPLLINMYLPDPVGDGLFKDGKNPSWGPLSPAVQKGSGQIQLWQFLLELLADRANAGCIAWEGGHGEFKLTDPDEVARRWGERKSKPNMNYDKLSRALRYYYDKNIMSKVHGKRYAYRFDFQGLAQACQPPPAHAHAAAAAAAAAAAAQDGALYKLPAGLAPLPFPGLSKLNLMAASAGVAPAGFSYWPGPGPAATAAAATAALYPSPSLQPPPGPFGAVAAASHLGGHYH
# Procedure, shortened: as §1
# ETV5 = ETV5 (Homo sapiens, UniProt P41161 1-510); conditions: protein: recombinant; tags: N-terminal GST; dsDNA, one strand shown
# Sequence of ETV5 (P41161 whole entry): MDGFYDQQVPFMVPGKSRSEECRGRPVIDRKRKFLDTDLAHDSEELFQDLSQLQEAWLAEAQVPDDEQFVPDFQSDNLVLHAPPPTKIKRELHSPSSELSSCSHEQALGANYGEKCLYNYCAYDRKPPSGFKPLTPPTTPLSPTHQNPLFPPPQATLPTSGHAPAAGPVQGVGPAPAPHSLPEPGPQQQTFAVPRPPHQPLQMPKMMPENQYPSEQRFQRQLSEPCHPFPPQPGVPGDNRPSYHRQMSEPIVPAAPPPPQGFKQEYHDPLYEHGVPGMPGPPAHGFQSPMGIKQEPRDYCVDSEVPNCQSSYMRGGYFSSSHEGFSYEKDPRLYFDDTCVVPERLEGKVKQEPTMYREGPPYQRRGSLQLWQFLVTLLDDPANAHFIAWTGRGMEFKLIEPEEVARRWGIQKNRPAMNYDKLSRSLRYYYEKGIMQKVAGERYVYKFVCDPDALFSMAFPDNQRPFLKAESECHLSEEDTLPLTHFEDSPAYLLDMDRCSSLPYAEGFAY
# Procedure, shortened: as §1
# HSF1 = HSF1 (Homo sapiens, UniProt Q00613 1-529); conditions: protein: recombinant; tags: N-terminal GST; chain copies: 3; dsDNA, one strand shown
# Sequence of HSF1 (Q00613 whole entry): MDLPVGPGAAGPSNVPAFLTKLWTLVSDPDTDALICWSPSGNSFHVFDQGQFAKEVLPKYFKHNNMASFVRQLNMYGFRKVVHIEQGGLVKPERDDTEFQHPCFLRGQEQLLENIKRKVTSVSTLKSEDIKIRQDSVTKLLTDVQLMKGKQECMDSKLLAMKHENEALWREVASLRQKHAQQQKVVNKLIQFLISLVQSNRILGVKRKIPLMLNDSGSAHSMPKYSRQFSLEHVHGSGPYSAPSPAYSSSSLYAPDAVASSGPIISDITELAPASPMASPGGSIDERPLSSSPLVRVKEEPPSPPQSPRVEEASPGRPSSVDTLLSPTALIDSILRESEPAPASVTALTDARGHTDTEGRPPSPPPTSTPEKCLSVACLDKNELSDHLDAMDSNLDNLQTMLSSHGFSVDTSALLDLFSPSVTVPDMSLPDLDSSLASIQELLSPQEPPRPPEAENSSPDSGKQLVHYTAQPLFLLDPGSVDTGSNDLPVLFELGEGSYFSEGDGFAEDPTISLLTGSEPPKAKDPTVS
# Procedure, shortened: as §1
# SPIC = target: T8, SPIC (Homo sapiens, UniProt Q8N5J4 1-248); conditions: protein: recombinant; tags: N-terminal GST; dsDNA, one strand shown
# T8 sequence: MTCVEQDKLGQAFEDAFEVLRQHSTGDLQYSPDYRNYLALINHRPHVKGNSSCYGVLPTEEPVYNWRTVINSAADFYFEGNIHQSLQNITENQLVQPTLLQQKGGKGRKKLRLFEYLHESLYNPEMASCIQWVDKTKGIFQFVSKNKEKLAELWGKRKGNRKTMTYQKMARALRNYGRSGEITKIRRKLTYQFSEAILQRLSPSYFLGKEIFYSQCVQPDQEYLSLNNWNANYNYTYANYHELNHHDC
# Procedure, shortened: as §1
# ELF4 = ELF4 (Homo sapiens, UniProt Q99607 1-663); conditions: protein: recombinant; tags: N-terminal GST; dsDNA, one strand shown
# Sequence of ELF4 (Q99607 whole entry): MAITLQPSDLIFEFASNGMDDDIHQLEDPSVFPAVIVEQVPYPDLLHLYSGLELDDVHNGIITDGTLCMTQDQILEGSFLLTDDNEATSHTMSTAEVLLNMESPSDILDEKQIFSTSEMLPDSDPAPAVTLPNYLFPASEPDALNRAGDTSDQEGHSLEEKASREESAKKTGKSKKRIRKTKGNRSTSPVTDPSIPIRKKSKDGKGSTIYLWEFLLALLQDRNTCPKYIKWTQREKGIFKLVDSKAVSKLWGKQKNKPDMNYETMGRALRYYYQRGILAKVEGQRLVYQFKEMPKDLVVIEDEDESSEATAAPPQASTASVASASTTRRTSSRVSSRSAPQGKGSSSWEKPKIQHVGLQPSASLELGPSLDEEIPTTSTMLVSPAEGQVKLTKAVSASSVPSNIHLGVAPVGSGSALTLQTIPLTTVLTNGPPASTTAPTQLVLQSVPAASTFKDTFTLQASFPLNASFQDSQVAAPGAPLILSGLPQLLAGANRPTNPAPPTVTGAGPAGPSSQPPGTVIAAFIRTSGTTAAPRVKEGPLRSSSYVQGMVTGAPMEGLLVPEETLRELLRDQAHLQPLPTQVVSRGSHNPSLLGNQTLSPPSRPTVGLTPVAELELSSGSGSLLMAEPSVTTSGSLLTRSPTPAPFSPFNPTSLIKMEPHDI
# Procedure, shortened: as §1
# ELK4 = target: T9, ELK4 (Homo sapiens, UniProt P28324-2 1-405); conditions: protein: recombinant; tags: N-terminal GST; dsDNA, one strand shown
# T9 sequence: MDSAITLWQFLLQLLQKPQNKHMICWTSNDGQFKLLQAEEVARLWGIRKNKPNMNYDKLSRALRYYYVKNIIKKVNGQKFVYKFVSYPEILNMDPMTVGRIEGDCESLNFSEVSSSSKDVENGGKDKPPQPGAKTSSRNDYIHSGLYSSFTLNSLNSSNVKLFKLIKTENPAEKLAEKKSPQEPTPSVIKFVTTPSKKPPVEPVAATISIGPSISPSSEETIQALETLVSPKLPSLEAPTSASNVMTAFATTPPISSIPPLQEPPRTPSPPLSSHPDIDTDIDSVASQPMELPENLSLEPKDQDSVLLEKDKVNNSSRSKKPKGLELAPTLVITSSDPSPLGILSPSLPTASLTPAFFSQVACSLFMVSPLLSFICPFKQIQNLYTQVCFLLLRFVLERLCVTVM
# Procedure, shortened: as §1
# ETV2 = target: T10, ETV2 (Homo sapiens, UniProt O00321 1-342); conditions: protein: recombinant; tags: N-terminal GST; dsDNA, one strand shown
# T10 sequence: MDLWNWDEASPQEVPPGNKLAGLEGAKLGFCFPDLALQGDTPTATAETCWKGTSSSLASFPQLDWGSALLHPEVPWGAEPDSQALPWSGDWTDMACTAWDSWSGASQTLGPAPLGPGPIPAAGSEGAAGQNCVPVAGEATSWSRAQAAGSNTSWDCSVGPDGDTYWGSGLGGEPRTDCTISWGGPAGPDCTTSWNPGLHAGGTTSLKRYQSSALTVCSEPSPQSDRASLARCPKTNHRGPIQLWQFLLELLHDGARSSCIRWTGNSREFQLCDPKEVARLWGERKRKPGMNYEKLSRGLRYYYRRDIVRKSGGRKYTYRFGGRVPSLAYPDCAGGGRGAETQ
# Procedure, shortened: as §1
# ELF3 = target: T11, ELF3 (Homo sapiens, UniProt P78545 1-371); conditions: protein: recombinant; tags: N-terminal GST; dsDNA, one strand shown
# T11 sequence: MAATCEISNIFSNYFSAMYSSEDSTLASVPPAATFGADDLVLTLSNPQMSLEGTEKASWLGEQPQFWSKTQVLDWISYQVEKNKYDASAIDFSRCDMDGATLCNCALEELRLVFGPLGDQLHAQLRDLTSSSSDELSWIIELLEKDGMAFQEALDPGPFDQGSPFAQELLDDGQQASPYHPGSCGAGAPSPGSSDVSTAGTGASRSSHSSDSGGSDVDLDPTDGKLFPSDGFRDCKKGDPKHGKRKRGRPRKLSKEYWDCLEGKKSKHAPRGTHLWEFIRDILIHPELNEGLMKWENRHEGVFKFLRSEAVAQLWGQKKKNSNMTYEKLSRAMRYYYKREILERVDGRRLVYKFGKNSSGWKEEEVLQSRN
# Procedure, shortened: as §1
# CRX = CRX (Homo sapiens, UniProt O43186 1-299); conditions: protein: recombinant; tags: N-terminal GST; dsDNA, one strand shown
# Sequence of CRX (O43186 whole entry): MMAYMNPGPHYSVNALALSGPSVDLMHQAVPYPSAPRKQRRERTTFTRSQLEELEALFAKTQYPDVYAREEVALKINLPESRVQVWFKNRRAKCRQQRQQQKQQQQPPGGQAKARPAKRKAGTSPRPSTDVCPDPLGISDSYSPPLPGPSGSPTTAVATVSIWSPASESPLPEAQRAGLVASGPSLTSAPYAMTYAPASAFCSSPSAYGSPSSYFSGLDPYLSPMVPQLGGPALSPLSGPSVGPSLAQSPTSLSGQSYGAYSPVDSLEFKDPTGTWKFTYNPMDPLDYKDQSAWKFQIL
# Procedure, shortened: as §1
# ETV1 = ETV1 (Homo sapiens, UniProt P50549 1-477); conditions: protein: recombinant; tags: N-terminal GST; dsDNA, one strand shown
# Sequence of ETV1 (P50549 whole entry): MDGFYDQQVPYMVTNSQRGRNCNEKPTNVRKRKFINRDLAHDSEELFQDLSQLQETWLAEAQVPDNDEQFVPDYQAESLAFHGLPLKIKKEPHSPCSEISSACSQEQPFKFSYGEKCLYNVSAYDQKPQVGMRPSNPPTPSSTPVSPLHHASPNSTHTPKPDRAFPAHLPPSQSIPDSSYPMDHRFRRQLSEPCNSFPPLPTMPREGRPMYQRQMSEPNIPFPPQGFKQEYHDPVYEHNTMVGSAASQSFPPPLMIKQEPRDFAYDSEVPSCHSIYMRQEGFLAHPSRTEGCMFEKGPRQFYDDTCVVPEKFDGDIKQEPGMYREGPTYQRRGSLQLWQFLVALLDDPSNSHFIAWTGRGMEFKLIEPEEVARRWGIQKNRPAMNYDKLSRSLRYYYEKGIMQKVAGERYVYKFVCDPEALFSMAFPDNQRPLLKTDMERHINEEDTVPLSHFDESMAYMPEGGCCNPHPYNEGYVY
# Procedure, shortened: as §1
sequence,measurement,setting,value
ACTCGT,binding signal,FLI1,"1.19 fold enrichment (6-mer frequency, TF over GST control)"
same,binding signal,ELK1,"1.37 fold enrichment (6-mer frequency, TF over GST control)"
same,binding signal,GABPA,"1.26 fold enrichment (6-mer frequency, TF over GST control)"
same,binding signal,ERG,"1.19 fold enrichment (6-mer frequency, TF over GST control)"
same,binding signal,ELF1,"1.25 fold enrichment (6-mer frequency, TF over GST control)"
same,binding signal,EHF,"1.26 fold enrichment (6-mer frequency, TF over GST control)"
same,binding signal,SPI1,"1.17 fold enrichment (6-mer frequency, TF over GST control)"
same,binding signal,SPIB,"1.26 fold enrichment (6-mer frequency, TF over GST control)"
same,binding signal,ELK3,"1.19 fold enrichment (6-mer frequency, TF over GST control)"
same,binding signal,FEV,"1.2 fold enrichment (6-mer frequency, TF over GST control)"
same,binding signal,ETV5,"1.22 fold enrichment (6-mer frequency, TF over GST control)"
same,binding signal,HSF1,"1.14 fold enrichment (6-mer frequency, TF over GST control)"
same,binding signal,SPIC,"1.16 fold enrichment (6-mer frequency, TF over GST control)"
same,binding signal,ELF4,"1.3 fold enrichment (6-mer frequency, TF over GST control)"
same,binding signal,ELK4,"1.28 fold enrichment (6-mer frequency, TF over GST control)"
same,binding signal,ETV2,"1.21 fold enrichment (6-mer frequency, TF over GST control)"
same,binding signal,ELF3,"1.25 fold enrichment (6-mer frequency, TF over GST control)"
same,binding signal,CRX,"1.08 fold enrichment (6-mer frequency, TF over GST control)"
same,binding signal,ETV1,"1.13 fold enrichment (6-mer frequency, TF over GST control)"
